From PubChem
MazEF act: activators of E. coli MazEF toxin-antitoxin RNase | P0AE70 | FAM/BHQ RNA-DNA oligo cleavage fluorescence, 5 h | activation, % at 20 µM | 350,000 compounds, 0.32% hits | AID 504720; in the data active = activation above about 50%
Target sequence (P0AE70 whole entry, looked up): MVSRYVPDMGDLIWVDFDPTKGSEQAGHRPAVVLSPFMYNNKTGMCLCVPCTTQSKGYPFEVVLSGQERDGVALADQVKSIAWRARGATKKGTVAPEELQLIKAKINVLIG
TcdB GH inh: inhibitors of Clostridioides difficile toxin B glycohydrolase. P18177. TcdB glycohydrolase enzymatic assay, plate reader. inhibition, % at 9.99 µM. 350,000 compounds, 0.24% hits. AID 652162; in the data active = inhibition above about 10%
FadD28 FP inh: M. tuberculosis FadD28 bisubstrate binding inhibition; AID 588549; FadD28 bisubstrate probe binding, fluorescence polarization; inhibition, % at 12.5 µM; 360,000 compounds, 0.22% hits; in the data active = inhibition above about 8.5%, passing the limit was not always enough
Yp Topo-I inh: inhibitors of Yersinia pestis topoisomerase I. 360,000 compounds, 0.064% hits. AID 504884. activity, % at 10 µM. Y. pestis Topo-I cleavage product accumulation, plate reader; in the data active = activity above about 50%, passing the limit was not always enough
BioA inh: BioA (M. tuberculosis) enzyme inhibition. purified M. tuberculosis BioA enzyme, plate reader. inhibition, % at 9.99 µM. 360,000 compounds, 0.096% hits. AID 602481; in the data active = inhibition above about 40%
VHR inh abs: blocks human VHR1 dual specificity phosphatase; 290,000 compounds, 0.52% hits; inhibition, % at 13.3 µM; P51452; recombinant VHR phosphatase, pNPP absorbance; AID 1654; in the data active = inhibition above about 50%
Target sequence (P51452 whole entry, looked up): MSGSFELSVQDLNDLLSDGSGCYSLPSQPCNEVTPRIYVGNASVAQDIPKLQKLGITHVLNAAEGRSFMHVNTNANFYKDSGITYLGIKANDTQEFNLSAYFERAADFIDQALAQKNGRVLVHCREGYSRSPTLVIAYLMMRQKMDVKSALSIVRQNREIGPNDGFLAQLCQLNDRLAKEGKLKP
* = called active by the depositor; . = no result shown; ! = a repeat was not active. Rows were chosen to be rich in hits. Some 1% of all compounds tested hit in one or more screens of this group.

SMILES	MazEF act	TcdB GH inh	FadD28 FP inh	Yp Topo-I inh	BioA inh	VHR inh abs
Cc1cc(C)c(S(=O)(=O)N2CCCCC2C(=O)O)c(C)c1 (stereo not given)	5	13*	-2	1	.	13
COc1cc2c(cc1OC)C(C)N(C(=O)c1cc3ccccc3o1)CC2 (stereo not given)	2	2	-4	5	3	51*
CCc1ccc(NC(=S)N(Cc2ccc(Cl)cc2)Cc2ccc(C(=O)O)cc2)cc1	-10	3	17*	11	.	16
CCN(CC)CCCNC(=O)c1ccc2c(Cl)c3c(nc2c1)CCCC3	0	1	-3	0	.	14
CN1CCN(C(=O)C2CCN(c3ncnc4c3nc3n4CCCCC3)CC2)CC1	-19	4	1	-11	1	11
CCOc1ccccc1NC(=O)CCNS(=O)(=O)c1cccc2nonc12	6	14*	-2	3	-2	4
Clc1cccc(-c2ccc3ncnc(NCc4cccs4)c3c2)c1	-7	11*	0	-2	-10	.
Cn1cc(C(CO)Cc2ccccc2)c2ccccc21 (stereo not given)	2	20*	1	3	0	.
Cc1ccc(S(=O)(=O)N2CCN(C(=O)c3cc4c(s3)CCCC4)CC2)c(C)c1	-6	1	-1	34	-1	.
COc1ccc(Nc2nc3ccccc3nc2-n2nc(C)cc2C)cc1	178*	.	-3	-7	-10	28
Cc1c(C(=O)N2CCCC2)oc2ccc(Br)cc12	0	1	.	15	0	53*
N#Cc1c(N2CCCC(O)C2)nc(N)c2c(N)nc3c(c12)CC(=O)N3C12CC3CC(CC(C3)C1)C2 (stereo not given)	-18	.	25*	-6	-4	63
COc1cccc(CNS(=O)(=O)c2c(C(=O)N3CCCCC3)c(C)n(C)c2C)c1	10	0	-1	2	1	54*
O=C(NC(=S)NCc1nc2ccccc2[nH]1)c1ccc(F)cc1	-3	1	-4	3	.	14
COc1ccc(NC(=O)N(C)C[C@@H]2OCc3ccccc3-c3c(n(C)c4ccccc34)C(=O)N([C@H](C)CO)C[C@@H]2C)cc1	.	1	.	.	.	.
Nc1c(N2CCOCC2)cc(Cl)c2nonc12	-3	.	1	-4	1	-1
COc1cc(/C=C2\SC(=S)N(C(C(=O)O)c3ccccc3)C2=O)cc(OC)c1OC (stereo not given)	-5	0	0	17	0	25
COc1ccc(CN2CCN(Cc3cc4ccccc4o3)CC2CCO)cc1C (stereo not given)	0	0	-4	20	1	59*
COC(=O)c1[nH]c2c(c1C)C(=O)CC(c1ccc(OC)c(OC)c1)C2 (stereo not given)	8	1	.	-1	6	2
COc1ccc(C(=O)N/C(=C/c2cccs2)C(=O)NCCCn2ccnc2)cc1OC	-2	.	-3	8	2	53*
CCOC(=O)C1Oc2ccccc2C(c2cccc3ccccc23)=C1C(=O)OC (stereo not given)	146*	1	0	42	-1	.
COc1cccc(CNCc2ccc(OC)cc2OC)c1	13	-4	0	6	0	56*
O=C(CCC(=O)N1CCSc2ccccc21)Nc1cccc(F)c1	3	10*	0	7	0	13
CCC(=O)N1[C@@H]2c3cccc(=O)n3C[C@@H]2[C@@H](CO)[C@@H]1C(=O)N[C@@H](C)c1ccccc1	.	-2	.	.	.	.
O=C(NCC[C@H]1CC[C@@H](NS(=O)(=O)c2ccc(Cl)cc2)[C@H](CO)O1)Nc1ccc(F)cc1	.	-1	.	.	.	.
SMILES	MazEF act	TcdB GH inh	FadD28 FP inh	Yp Topo-I inh	BioA inh	VHR inh abs
O=C(NCc1ccccc1)C1CCCN(S(=O)(=O)c2cccnc2)C1 (stereo not given)	1	.	-1	-6	-2	-6
CC(=O)n1cc(C=C2C(=O)NC(=O)NC2=O)c2ccccc21	3	1	0	5	-1	-20
COc1ccccc1NC(=O)N(CCN1CCCC1)Cc1cc2cc(C)ccc2[nH]c1=O	1	.	-4	15	1	.
COCC#Cc1cnc2c(c1)C(=O)N([C@H](C)CO)C[C@H](C)[C@@H](CN(C)S(=O)(=O)c1cn(C)cn1)O2	.	-1	.	.	0	.
CCOC(=O)Nc1nc(C)c(C(=O)c2ccc(Cl)cc2)s1	86*	.	-4	-5	1	42
COc1ccc2c3c([nH]c2c1)[C@H](CO)N(S(C)(=O)=O)CC31CN(C(=O)c2ccncc2)C1	.	0	.	.	.	.
C[n+]1cn(/N=C/c2ccccc2)c2ccccc21	-4	.	-1	3	1	54*
O=C(NC[C@@H]1CC[C@@H]2[C@@H](CN2S(=O)(=O)c2ccccc2[N+](=O)[O-])O1)C1CCOCC1	.	-5	.	.	.	.
COc1cccc(-c2ccc([C@H]3[C@H]4CN(C(=O)C5CCCCC5)CC(=O)N4[C@H]3CO)cc2)c1	.	1	.	.	.	.
CCCOc1nc(SCCC)nc2c1cnn2-c1ccccc1	-8	0	-3	12	-1	53*
C/C=C/c1cnc2c(c1)C(=O)N([C@H](C)CO)C[C@H](C)[C@H](CN(C)C(=O)NC1CCCC1)O2	.	0	.	.	-2	.
COc1cc(/C=N/n2c(-c3cc(C)[nH]n3)n[nH]c2=S)ccc1O	4	19*	-3	5	.	29
NCC[C@H]1CC[C@@H](NC(=O)C2CC2)[C@@H](CO)O1	.	-1	.	.	.	.
O=C(O)c1ccc(NC(=O)C2CC=CCC2C(=O)O)cc1 (stereo not given)	0	.	-3	-3	1	6
CO[C@H]1CN(C)C(=O)c2cc(NC(=O)NC(C)C)ccc2OC[C@H](C)N(Cc2cncnc2)C[C@@H]1C	.	.	.	.	-1	.
O=c1c2c(-c3ccc([N+](=O)[O-])cc3)ccnc2[nH]n1-c1ccccc1	9	0	-3	-9	1	58*
O=C(NCc1ccccc1)c1cc(S(=O)(=O)N2CCOCC2)ccc1F	50*	.	-3	-9	-2	27
Cc1cc2cc(C#N)c(NCCNC(=S)NCCCN3CCOCC3)nc2cc1C	3	1	-1	2	.	60*
O=C(O)COn1c(-c2ccc(Cl)cc2)nc2ccc(Cl)cc21	3	10*	-4	-7	.	3
CCn1c(C)cc(/C=C2/NC(=O)N(CC(=O)Nc3cccc(C)c3)C2=O)c1C	2	.	0	-5	-1	16
O=C(Cc1ccccc1)N1CC(=O)N2[C@H](C1)[C@@H](c1ccc(-c3cccc(F)c3)cc1)[C@@H]2CO	.	0	.	.	.	.
C=Cc1c(C)c2cc3[nH]c(cc4nc(cc5nc(cc1[nH]2)C(C)=C5CCC(=O)O)C(CCC(=O)O)=C4C)c(C)c3C=C	-47	-2	43*!	0	1	.
COc1ccc(Br)cc1C(=O)Nc1ccc(C(=O)O)cc1	4	1	-4	2	-1	5
COc1ccc(O)c(C2=Nc3ccccc3N=C(c3ccco3)C2)c1	20	.	-2	-4	-2	-15
O=C(C1CCC1)N1[C@H](CO)[C@@H](c2ccccc2)C12CN(CCC(F)(F)F)C2	.	1	.	.	.	.
